Results filed as inconclusive are left out. Active and inactive are the calls of the source. Unless noted, calls follow the shape of the full dose curve.
Columns and labels:
[1] = Nuclear factor erythroid 2-related factor 2/antioxidant responsive element (Nrf2/ARE) small molecule agonists: qHTS cell viability counter screen in human keratinocytes (AID 1919968; active = well fitted curve in the direction sought with a large enough effect in the repeat runs; an effect the other way counts as inactive or inconclusive; also: nearly all actives have a fitted effect of over 55% in size; also: potency is read from the fitted curve at half-maximal effect)
Procedure, shortened: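 Stably transfected HaCaT (KeratinoSens), 1,500/well. Test agents in DMSO were applied for 23 h, 37 C/5% CO2. CellTiter-Fluor was incubated 1 h before the fluorescence read.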

[2] = Nuclear factor erythroid 2-related factor 2/antioxidant responsive element (Nrf2/ARE) small molecule agonists: luciferase reporter gene qHTS assay in human keratinocytes (AID 1919969); also: nearly all actives have a fitted effect of over 35% in size; also: potency is read from the fitted curve at half-maximal effect
[3] = biological target: Gonadotropin-releasing hormone receptor (Homo sapiens) (UniProt P30968); assay: Human gonadotropin-releasing hormone receptor (GnRHR) small molecule agonists, calcium flux assay in GnRHR-HEK293 cells (AID 1920063); also: nearly all actives have a fitted effect of over 35% in size
Procedure, shortened: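 Stable human GnRHR HEK293 line. 18 h plating, then calcium dye for 1 h at 37 C. Agonist-mode compound addition from DMSO stocks; fluorescence monitored 3 min.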

[4] = biological target: KiSS-1 receptor (Homo sapiens) (UniProt Q969F8); assay: Human kisspeptin (KISS1R) small molecule agonists, calcium flux assay in KISS1R-HEK293 cells (AID 1920064; active = well fitted curve in the direction sought with a large enough effect in the repeat runs; an effect the other way counts as inactive or inconclusive)
Procedure, shortened: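 After overnight (18 h) culture at 37 C/5% CO2, human KISS1R-HEK293 cells received calcium dye for 1 h, then test compound; emission at 540 nm (excitation 480 nm) was tracked for 3 min.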

[5] = G protein-coupled receptor (GPCR) small molecule agonists, calcium flux assay: HEK293 wild type cell line counter screen (AID 1920065)
Procedure, shortened: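 Following 18 h incubation at 37 C/5% CO2, plates got calcium dye for 1 h; compounds, ATP or DMSO were then pinned in and fluorescence followed kinetically (480/540 nm).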

[6] = p53 small molecule agonists, cell-based qHTS assay with human liver microsomes (AID 1963577);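 also: p53 response element beta-lactamase reporter cells with liver microsomes plus NADPH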
Procedure, shortened: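 Steps: plate p53RE-bla cells, incubate 5 h at 37 C; add compound in DMSO; add microsomes (0.5 mg/mL final) and NADPH (0.5 mg/mL final); incubate 16 h at 37 C; add LiveBLAzer, 2 h RT; read fluorescence.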

[7] = p53 small molecule agonists, cell-based qHTS assay with rat liver microsomes (AID 1963578)
Procedure, shortened: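 Metabolic activation is supplied by rat liver microsomes with NADPH (each 0.5 mg/mL final). p53RE-bla cells incubate with compound 16 h at 37 C; reporter activity is measured by LiveBLAzer fluorescence.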

[8] = p53 small molecule agonists, cell-based qHTS assay with rat liver microsomes: qHTS cell viability counter screen (AID 1963580); also: nearly all actives have a fitted effect of over 45% in size
Procedure, shortened: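 Rat liver microsome (0.5 mg/mL final) and NADPH (0.5 mg/mL final) co-incubation with compounds for 16 h at 37 C on HCT-116 p53RE-bla cells; cytotoxicity taken from intracellular ATP luminescence.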

[9] = p53 small molecule agonists, cell-based qHTS assay: qHTS cell viability counter screen (AID 1963581); also: nearly all actives have a fitted effect of over 45% in size
Procedure, shortened: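 qHTS counter screen: 16 h compound exposure at 37 C of p53RE-bla HCT-116 cells (4,000 per well, seeded 5 h prior), cell viability by ATP luminescence.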

[10] = p53 small molecule agonists, cell-based qHTS assay (AID 1963582; active = well fitted activation curve with a large enough effect in the signal ratio in the repeat runs, not every such curve was filed as active; the % refers to the signal ratio)
Procedure, shortened: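 Measured: fluorescence from cleaved LiveBLAzer substrate. System: p53RE-bla cells, 16 h compound treatment at 37 C, 2 h substrate step at room temperature.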

[11] = cAMP Responsive Elements (CRE) small molecule agonists, cell-based qHTS assay (AID 1963590)
Procedure, shortened: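 Test agents in DMSO were incubated 3 h at 37 C/5% CO2 with CRE-bla HEK 293T cells seeded 18 h earlier; LiveBLAzer B/G FRET substrate was added and read after 2 h at room temperature.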

[12] = biological target: Beta-2 adrenergic receptor (Homo sapiens) (UniProt P07550); assay: Adrenergic beta2 receptor (ADRB2) small molecule antagonists, cell-based qHTS assay (AID 1963592); also: nearly all actives have a fitted effect of over 50% in size; also: potency is read from the fitted curve at half-maximal effect
Procedure, shortened: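 Assay format: CHO-ADRB2 cells, 18-20hr seeding at 37C/5% CO2, then compound plus 1nM isoproterenol agonist mix for 0.5hr RT. Homogeneous time-resolved fluorescence cAMP detection after 1hr, expressed as 665/615 nm ratio.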

[13] = biological target: D(2) dopamine receptor (Homo sapiens) (UniProt P14416); assay: Dopamine D2 receptor (DRD2) small molecule agonists, cell-based qHTS assay (AID 1963594); also: nearly all actives have a fitted effect of over 35% in size
Procedure, shortened: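 cAMP accumulation in DRD2-HEK293 cells measured by HTRF after 1 h detection; compounds added 10 min before NKH477 (200nM […]) forskolin-analogue stimulation, 30 min at room temperature, with Ro20-1724 present at 0.1 mM final.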

[14] = biological target: D(2) dopamine receptor (Homo sapiens) (UniProt P14416); assay: Dopamine D2 receptor (DRD2) small molecule antagonists, cell-based qHTS assay (AID 1963595; active = well fitted inhibition curve with a large enough effect in the signal ratio in the repeat runs, with a control signal flat; the % refers to the signal ratio)
Procedure, shortened: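 Readout: HTRF cAMP, cAMP-d2 competing with cellular cAMP for anti-cAMP cryptate, read after 1 h. Cells: DRD2-HEK293. Conditions: 0.1 mM Ro20-1724, 12 nM quinpirole, 200 nM NKH477, 30 min RT.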

[15] = biological target: 5-hydroxytryptamine receptor 2A (Homo sapiens) (UniProt P28223); assay: 5-hydroxytryptamine receptor 2A (HTR2A) small molecule antagonists, cell-based qHTS assay (AID 1963586); also: nearly all actives have a fitted effect of over 45% in size
Procedure, shortened: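 CHO cells stably expressing human HTR2A were plated for 18 h at 37 C, then loaded with calcium dye for 1 h. Compounds were preincubated 5 min at room temperature before DOI (4 nM solution) was added. Kinetic fluorescence was read for 3 min.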

[16] = biological target: 5-hydroxytryptamine receptor 2A (Homo sapiens) (UniProt P28223); assay: 5-hydroxytryptamine receptor 2A (HTR2A) small molecule agonists, cell-based qHTS assay (AID 1963587); also: nearly all actives have a fitted effect of over 30% in size; also: potency is read from the fitted curve at half-maximal effect
Procedure, shortened: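 Kinetic calcium-flux fluorescence (2 min, 1 sec intervals) after compound addition in agonist mode. HTR2A-CHO cells were cultured 18 h, then dye-loaded 1 h at 37 C.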

[17] = biological target: Muscarinic acetylcholine receptor M1 (Homo sapiens) (UniProt P11229); assay: Cholinergic receptor muscarinic 1 (CHRM1) small molecule antagonists, cell-based qHTS assay (AID 1963588); also: nearly all actives have a fitted effect of over 40% in size; also: potency is read from the fitted curve at half-maximal effect
Procedure, shortened: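 Compounds were tested at 15 concentrations in three independent runs. Dye-loaded CHRM1-CHO cells were exposed 5 min at room temperature before stimulation by acetylcholine added at 50nM. Intracellular calcium was read kinetically on FDSS for 3 min.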

[18] = biological target: Muscarinic acetylcholine receptor M1 (Homo sapiens) (UniProt P11229); assay: Cholinergic receptor muscarinic 1 (CHRM1) small molecule agonists, cell-based qHTS assay (AID 1963589); also: nearly all actives have a fitted effect of over 35% in size
Procedure, shortened: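 Kinetic fluorescence (1 s intervals) of calcium-sensitive dye in human M1 CHO cells after compound addition; cells pre-incubated 18 h at 37 C/5% CO2 and dye-loaded 1 h.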

[19] = cAMP Responsive Elements (CRE) small molecule antagonists, cell-based qHTS assay (AID 1963591; active = well fitted inhibition curve with a large enough effect in the signal ratio in the repeat runs, not every such curve was filed as active; the % refers to the signal ratio; also: potency is read from the fitted curve at half-maximal effect)
Procedure, shortened: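 Reporter line CRE-bla HEK 293T in dialyzed-FBS DMEM; cells preincubated 18 h, treated 3 h with compound plus NKH477 (0.25 uM final); LiveBLAzer FRET, 2 h RT.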

[20] = biological target: Beta-2 adrenergic receptor (Homo sapiens) (UniProt P07550); assay: Adrenergic beta2 receptor (ADRB2) small molecule agonists, cell-based qHTS assay (AID 1963593);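 also: CHO cells stably overexpressing human ADRB2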
Procedure, shortened: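 CHO cells stably over-expressing ADRB2 were plated overnight at 37C, then dosed with compounds plus a stimulation mix containing 100uM IBMX and 25uM Ro-20-1724 for 0.5hr at room temperature. cAMP was measured by HTRF competition, 1hr.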

Measured: Potency

Muscarinic acetylcholine receptor M1 (Homo sapiens), sequence (P11229 whole entry, looked up): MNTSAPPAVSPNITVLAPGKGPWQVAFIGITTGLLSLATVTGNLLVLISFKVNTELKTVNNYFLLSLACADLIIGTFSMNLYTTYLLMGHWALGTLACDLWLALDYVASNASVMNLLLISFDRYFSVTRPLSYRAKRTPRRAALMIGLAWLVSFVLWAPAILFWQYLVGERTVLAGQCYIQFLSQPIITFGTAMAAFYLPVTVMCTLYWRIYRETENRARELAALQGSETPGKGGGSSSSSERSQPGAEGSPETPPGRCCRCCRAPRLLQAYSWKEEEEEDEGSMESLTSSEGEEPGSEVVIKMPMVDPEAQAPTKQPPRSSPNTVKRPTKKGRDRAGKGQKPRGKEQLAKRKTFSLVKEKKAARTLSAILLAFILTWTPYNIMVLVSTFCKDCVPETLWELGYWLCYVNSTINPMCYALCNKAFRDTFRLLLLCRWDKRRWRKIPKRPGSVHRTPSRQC
5-hydroxytryptamine receptor 2A (Homo sapiens), sequence (P28223 whole entry, looked up): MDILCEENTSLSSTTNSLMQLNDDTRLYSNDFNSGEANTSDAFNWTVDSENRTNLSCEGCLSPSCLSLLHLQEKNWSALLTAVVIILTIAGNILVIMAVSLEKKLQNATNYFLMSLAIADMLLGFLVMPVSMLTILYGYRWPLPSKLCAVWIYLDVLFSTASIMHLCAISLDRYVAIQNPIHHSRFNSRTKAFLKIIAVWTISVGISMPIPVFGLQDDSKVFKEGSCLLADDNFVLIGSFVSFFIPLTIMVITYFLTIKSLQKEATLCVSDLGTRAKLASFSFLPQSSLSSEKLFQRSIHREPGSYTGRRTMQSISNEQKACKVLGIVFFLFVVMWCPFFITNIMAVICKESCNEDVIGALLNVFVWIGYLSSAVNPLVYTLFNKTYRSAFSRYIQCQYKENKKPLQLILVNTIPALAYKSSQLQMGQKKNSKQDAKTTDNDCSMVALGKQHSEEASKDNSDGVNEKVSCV
Gonadotropin-releasing hormone receptor (Homo sapiens), sequence (P30968 whole entry, looked up): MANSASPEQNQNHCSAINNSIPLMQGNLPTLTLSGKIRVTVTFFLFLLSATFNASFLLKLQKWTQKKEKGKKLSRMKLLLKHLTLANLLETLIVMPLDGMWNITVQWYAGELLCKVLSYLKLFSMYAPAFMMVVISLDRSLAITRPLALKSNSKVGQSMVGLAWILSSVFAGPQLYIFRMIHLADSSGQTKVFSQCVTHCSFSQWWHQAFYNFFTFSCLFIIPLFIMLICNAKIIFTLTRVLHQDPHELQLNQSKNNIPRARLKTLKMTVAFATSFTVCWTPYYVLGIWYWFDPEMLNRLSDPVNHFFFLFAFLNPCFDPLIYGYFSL
D(2) dopamine receptor (Homo sapiens), sequence (P14416 whole entry, looked up): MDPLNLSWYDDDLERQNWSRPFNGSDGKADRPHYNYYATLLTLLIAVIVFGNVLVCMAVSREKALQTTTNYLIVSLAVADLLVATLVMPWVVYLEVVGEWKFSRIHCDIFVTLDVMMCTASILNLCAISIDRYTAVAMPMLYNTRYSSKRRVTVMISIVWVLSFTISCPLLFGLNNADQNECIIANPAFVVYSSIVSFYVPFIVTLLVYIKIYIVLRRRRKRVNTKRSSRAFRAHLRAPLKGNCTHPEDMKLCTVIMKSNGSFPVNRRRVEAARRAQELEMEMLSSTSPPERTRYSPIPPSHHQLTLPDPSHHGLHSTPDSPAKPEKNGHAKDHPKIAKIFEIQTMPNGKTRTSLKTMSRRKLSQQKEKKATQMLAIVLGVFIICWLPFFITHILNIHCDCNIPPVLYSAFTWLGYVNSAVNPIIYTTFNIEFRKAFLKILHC
Beta-2 adrenergic receptor (Homo sapiens), sequence (P07550 whole entry, looked up): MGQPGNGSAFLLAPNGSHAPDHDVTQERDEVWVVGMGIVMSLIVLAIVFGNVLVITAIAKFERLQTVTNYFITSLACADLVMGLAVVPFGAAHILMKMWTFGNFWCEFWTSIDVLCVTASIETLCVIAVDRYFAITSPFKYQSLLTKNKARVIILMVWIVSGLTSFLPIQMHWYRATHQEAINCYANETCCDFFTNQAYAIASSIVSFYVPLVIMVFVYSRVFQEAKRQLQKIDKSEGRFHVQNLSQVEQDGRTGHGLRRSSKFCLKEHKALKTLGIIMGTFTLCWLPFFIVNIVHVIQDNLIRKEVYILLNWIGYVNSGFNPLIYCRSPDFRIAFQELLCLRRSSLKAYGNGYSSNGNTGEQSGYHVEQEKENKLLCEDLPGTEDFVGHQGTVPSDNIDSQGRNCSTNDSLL
KiSS-1 receptor (Homo sapiens), sequence (Q969F8 whole entry, looked up): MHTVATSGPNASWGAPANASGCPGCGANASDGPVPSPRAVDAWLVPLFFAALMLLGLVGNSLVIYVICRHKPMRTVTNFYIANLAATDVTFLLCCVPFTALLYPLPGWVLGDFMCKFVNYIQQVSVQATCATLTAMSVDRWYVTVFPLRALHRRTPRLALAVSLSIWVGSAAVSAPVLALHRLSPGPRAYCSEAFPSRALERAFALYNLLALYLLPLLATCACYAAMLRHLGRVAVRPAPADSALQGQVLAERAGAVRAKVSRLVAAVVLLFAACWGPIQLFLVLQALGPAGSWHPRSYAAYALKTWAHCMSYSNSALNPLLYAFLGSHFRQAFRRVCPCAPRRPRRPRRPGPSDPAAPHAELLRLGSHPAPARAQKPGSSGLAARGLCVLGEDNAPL

CC(C(=O)O)c1ccc(CC2CCCC2=O)cc1 (centres undefined)
not listed: [15] | [16] | [17] | [18] | [19] | [20]
inactive: all other assays above

O=C1OC(O)C(C(Cl)Cl)=C1Cl (centres undefined)
active: [1] 63 µM | [2] 25.1 µM | [19] 44.6 µM
not listed: [10] | [11] | [13] | [20]
inactive: all other assays above

CN(CCOc1ccc(NS(C)(=O)=O)cc1)CCc1ccc(NS(C)(=O)=O)cc1
active: [17] 8.18 µM
not listed: [10] | [12] | [20]
inactive: all other assays above

Cc1cccc(CN2CCN(C(c3ccccc3)c3ccc(Cl)cc3)CC2)c1 (centres undefined)
active: [1] 18.8 µM
not listed: [10] | [15]
inactive: all other assays above

CCCCCCCCCCCCCCC1CO1 (centres undefined)
not listed: [10] | [15] | [17]
inactive: all other assays above

Cc1cccc2nccnc12
not listed: [10] | [12] | [20]
inactive: all other assays above

Cc1c(C)c([N+](=O)[O-])c(C(C)(C)C)c([N+](=O)[O-])c1C
not listed: [10] | [20]
inactive: all other assays above

Cc1cc2c(OCC(CNC(C)(C)C)OC(=O)c3ccccc3)cccc2[nH]1 (centres undefined)
active: [12] 0.168 µM
not listed: [15] | [16] | [17] | [18] | [20]
inactive: all other assays above

Oc1ccc(C2CNCCc3c2cc(O)c(O)c3Cl)cc1 (centres undefined)
active: [16] 0.151 µM
not listed: [9] | [12] | [13] | [15] | [20]
inactive: all other assays above

O=C(Nc1ccccc1)c1ccccc1O
active: [2] 61.1 µM
not listed: [9] | [20]
inactive: all other assays above

COS(=O)(=O)C(F)(F)F
active: [2] 71.7 µM
not listed: [8] | [14] | [17] | [20]
inactive: all other assays above

CC[C@@H](CO)NCCN[C@@H](CC)CO
not listed: [9] | [15] | [16] | [17] | [18] | [19] | [20]
inactive: all other assays above

C[C@@H]1[C@H](O)[C@@H](C)/C=C/C=C\C=C\C=C\C=C\C=C\C=C\[C@H](O[C@@H]2O[C@H](C)[C@@H](O)[C@H](N)[C@@H]2O)C[C@@H]2O[C@](O)(C[C@@H](O)C[C@@H](O)[C@H](O)CC[C@@H](O)C[C@@H](O)CC(=O)O[C@H]1C)C[C@H](O)[C@H]2C(=O)O (stereo in doubt)
active: [2] 68.6 µM
not listed: [9] | [11] | [15] | [16] | [17] | [18] | [19]
inactive: all other assays above

CC(=O)OCC(C)C
not listed: [9] | [17] | [19]
inactive: all other assays above

— PubChem BioAssay (Tox21)
